A short description of assay [1]: anti-His antibody binders, primary screen, artefact control for SMM control protein annotation, biochemical, small-molecule microarray, 635 nm fluorescence (AID 1128).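 Further: score merges feature fluorescence with signal-to-noise for each printed compound spot.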 The following applies: anti-His Alexa647 antibody binding, higher = more signal.
Assay [2] concerns Human papillomavirus type 1a E7 protein (residues 1-88). Put plainly: HPV1a E7 small-molecule binders, primary screen, biochemical, small-molecule microarray, residues 1-88, 635 nm (AID 1129). The note with it: small-molecule microarray binding, fluorescence 635 nm; higher = more signal.
Assay [3] concerns the target Focal adhesion kinase 1 (Homo sapiens) (UniProt Q05397). Put plainly: small-molecule microarray binders of FAK, primary screen, biochemical, 635/667 nm fluorescence, BSA, DTT (AID 1130).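 Further: composite of spot emission at 667 nm and signal to noise over triplicate slides.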 The note with it: PTK2 binding, 635 nm fluorescence, higher = more signal.
Assay [4] relates to Fibrinogen (Alexa647-labelled). The assay can be described thus: fibrinogen binders on compound microarrays, profiling panel, artefact control for SMM control-protein annotation, biochemical, small-molecule microarray, 635/667 nm fluorescence (AID 1131).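 Further: z-score merges 667 nm fluorescence with per-spot signal-to-noise over triplicate slides.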 The following applies: fibrinogen-A647 binding fluorescence, higher = more signal.
Assay [5] concerns the target Follistatin (Homo sapiens) (UniProt P19883). Put plainly: follistatin binders on small-molecule microarrays, primary screen, biochemical, small-molecule microarray, 635/667 nm fluorescence (AID 1132). The note with it: FST binding, 635 nm fluorescence, higher = more signal.
For assay [6], the target named is Fibroblast growth factor 2 (Homo sapiens) (UniProt P09038). Put plainly: FGF2 binders on small-molecule microarrays, primary screen, biochemical, small-molecule microarray, 635/667 nm fluorescence (AID 1133). The note with it: small-molecule microarray binding, FGF2, fluorescence 635/667; higher = more signal.
Fibroblast growth factor 2 (Homo sapiens), sequence (P09038 whole entry, looked up): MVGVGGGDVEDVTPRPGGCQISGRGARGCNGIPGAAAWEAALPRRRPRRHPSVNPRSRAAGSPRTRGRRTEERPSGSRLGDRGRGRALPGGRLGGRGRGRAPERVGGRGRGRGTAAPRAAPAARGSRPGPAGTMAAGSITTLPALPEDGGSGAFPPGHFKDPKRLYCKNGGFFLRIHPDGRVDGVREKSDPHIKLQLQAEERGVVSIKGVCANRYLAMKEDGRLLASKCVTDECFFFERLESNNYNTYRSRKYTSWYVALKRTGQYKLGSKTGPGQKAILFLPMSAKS
Assay [7] can be described thus: mitochondrial membrane potential change in A549 cells, profiling panel, cell-based, JC-1 fluorescence, basal, 24 h, 100 nL (AID 1138).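 Further: A549 lung adenocarcinoma cells under basal conditions with no added stimulus; test concentration not given here.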 The following applies: higher = more signal.
Assay [8] relates to Lefty1. Put plainly: Lefty1 binders on small-molecule microarrays, primary screen, biochemical, small-molecule microarray, 635/667 nm fluorescence (AID 1139). The following applies: small-molecule microarray binding, fluorescence 635/667; higher = more signal.
For assay [9], the system named is wheat germ agglutinin (Triticum aestivum), Alexa647-labelled. The assay can be described thus: wheat germ agglutinin binders on compound microarrays, profiling panel, artefact control for SMM control-protein annotation, biochemical, small-molecule microarray, 635/667 nm fluorescence (AID 1140).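 Further: score merges 667 nm feature emission with signal to noise over triplicate slides.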 The following applies: WGA-A647 binding, 635 nm fluorescence, higher = more signal.

The target of assay [10] is Luciferin 4-monooxygenase (Photinus pyralis) (UniProt P08659). Put plainly: firefly luciferase enzyme inhibitors, primary screen, biochemical, luminescence, purified enzyme, 2006 set (AID 1141).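 Further: cell-free assay with purified firefly luciferase at 100 ng per well in PBS; test concentration not given here.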 The following applies: SteadyGlo luminescence, 30 min, higher = more signal, called active from +8 up or from −8 down.
Luciferin 4-monooxygenase (Photinus pyralis), sequence (P08659 whole entry, looked up): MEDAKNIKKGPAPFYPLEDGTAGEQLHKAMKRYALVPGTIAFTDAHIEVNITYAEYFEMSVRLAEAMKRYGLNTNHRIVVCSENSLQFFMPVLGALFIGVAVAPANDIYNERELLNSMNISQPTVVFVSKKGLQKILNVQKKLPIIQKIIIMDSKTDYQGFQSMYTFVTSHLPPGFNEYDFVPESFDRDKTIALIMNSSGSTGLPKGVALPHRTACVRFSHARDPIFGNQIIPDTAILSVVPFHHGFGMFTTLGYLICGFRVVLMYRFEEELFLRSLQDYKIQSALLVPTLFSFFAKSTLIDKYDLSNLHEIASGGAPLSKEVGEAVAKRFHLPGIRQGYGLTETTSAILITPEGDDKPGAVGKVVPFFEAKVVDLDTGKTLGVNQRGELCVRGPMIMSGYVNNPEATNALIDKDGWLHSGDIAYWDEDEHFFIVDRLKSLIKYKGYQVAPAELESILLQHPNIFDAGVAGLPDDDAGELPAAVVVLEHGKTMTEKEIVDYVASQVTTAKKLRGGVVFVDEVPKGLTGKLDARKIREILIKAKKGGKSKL
In assay [11] the test system is Wnt5a (protein binding on small-molecule microarray). Put plainly: Wnt5a binders on small-molecule microarray, primary screen, biophysical, 635/667 nm fluorescence (AID 1142).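 Further: fluorescence read at 667 nm with signal to noise per printed feature.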 The note with it: 635 nm fluorescence, higher = more signal.
Assay [12] in a line: cell viability in Huh7 cells, primary screen, cytotoxicity control for HCV replication inhibitor project, CellTiter-Glo luminescence, basal, 48 h (AID 1143).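 Further: Huh7 hepatoma cells carrying a hepatitis C replication reporter with no stimulus; test concentration not given here.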 The following applies: Huh7 HCV replicon, higher = more signal, called active from +8 up or from −8 down. Background: ATP-based viability assays read luminescence as a measure of living cells.
Assay [13] can be described thus: P. aeruginosa biofilm formation inhibitors, primary screen, PAO1 strain, BacTiter-Glo luminescence, LB-PBS (AID 1144). The following applies: 12 h, higher = more signal.
The nature of assay [14]: CREB reporter modulators without forskolin, primary screen, cell-based, PC12, CRE-LacZ reporter, unstimulated (AID 1145). The note with it: no forskolin, luminescence, 4.5 h, higher = more signal, called active from +8 up or from −8 down.
A short description of assay [15]: CREB reporter modulators under forskolin, primary screen, cell-based, PC12, CRE-LacZ reporter, forskolin-stimulated (AID 1146).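 Further: PC12 cells with 6xCRE LacZ reporter stimulated by forskolin 10 µM; beta-galactosidase reporter signal reflecting CREB driven transcription.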 The note with it: luminescence, 4.5 h, higher = more signal, called active from +8 up or from −8 down.
Assay [16] has as its target Streptavidin (Streptomyces avidinii) (UniProt P22629). The assay can be described thus: streptavidin binders on small-molecule microarray, primary screen, artefact control for SMM compound annotation, biophysical, 635/667 nm fluorescence (AID 1147).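 Further: signal reflects streptavidin binding to arrayed compounds as a control protein.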 The following applies: streptavidin binding, higher = more signal.
Assay [17] can be described thus: small-molecule binders of probe aInhba, primary screen, biochemical, small-molecule microarray, 635/667 nm fluorescence (AID 1148).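 Further: score merges 667nm spot fluorescence with signal-to-noise for antibody binding to printed compounds.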 The following applies: higher = more signal.
Assay [18] addresses Torsin-1A (Homo sapiens) (UniProt O14656). The assay can be described thus: torsin A binders from cell lysate, primary screen, small-molecule microarray, wild-type, 635/667 nm (AID 1149). The following applies: COS7 hTOR1A-WT lysate, 635 nm fluorescence, higher = more signal.
For assay [19] the target is unchanged. Put plainly: small-molecule binders of mutant TOR1A in lysate, primary screen, cell lysate, small-molecule microarray, COS7 lysate, 635/667 nm fluorescence (AID 1150).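 Further: score pools 667 nm emission and signal to noise measuring lysate protein binding.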 The note with it: COS7 hTOR1A mutant lysate, 635 nm fluorescence, higher = more signal.
Assay [20] deals with Sonic hedgehog protein (Shh). Put plainly: small-molecule binders of Shh protein, primary screen, biochemical, small-molecule microarray, 635/667 nm fluorescence (AID 1151).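 Further: Shh protein binding to compounds spotted on small-molecule microarray slides; score combines spot fluorescence intensity with signal-to-noise across triplicate slides.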 The note with it: small-molecule microarray binding, 635 nm fluorescence; higher = more signal.

The source made the active and inactive calls. Unless noted, how the calls were made is not given here.

Torsin-1A (Homo sapiens), sequence (O14656 whole entry, looked up): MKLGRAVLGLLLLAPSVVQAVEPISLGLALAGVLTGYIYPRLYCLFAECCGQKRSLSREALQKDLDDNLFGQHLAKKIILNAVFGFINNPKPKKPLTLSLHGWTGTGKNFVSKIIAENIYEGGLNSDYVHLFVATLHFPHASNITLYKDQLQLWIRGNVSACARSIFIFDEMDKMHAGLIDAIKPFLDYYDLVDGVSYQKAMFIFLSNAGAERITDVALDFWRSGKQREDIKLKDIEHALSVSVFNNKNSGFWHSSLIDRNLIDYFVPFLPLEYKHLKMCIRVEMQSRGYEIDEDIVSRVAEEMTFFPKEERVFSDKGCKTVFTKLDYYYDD
Streptavidin (Streptomyces avidinii), sequence (P22629 whole entry, looked up): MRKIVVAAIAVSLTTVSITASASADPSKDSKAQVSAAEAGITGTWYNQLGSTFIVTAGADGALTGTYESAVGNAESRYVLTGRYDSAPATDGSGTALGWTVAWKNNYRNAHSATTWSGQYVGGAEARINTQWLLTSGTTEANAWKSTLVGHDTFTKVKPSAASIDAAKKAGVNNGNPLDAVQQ
Focal adhesion kinase 1 (Homo sapiens), sequence (Q05397 whole entry, looked up): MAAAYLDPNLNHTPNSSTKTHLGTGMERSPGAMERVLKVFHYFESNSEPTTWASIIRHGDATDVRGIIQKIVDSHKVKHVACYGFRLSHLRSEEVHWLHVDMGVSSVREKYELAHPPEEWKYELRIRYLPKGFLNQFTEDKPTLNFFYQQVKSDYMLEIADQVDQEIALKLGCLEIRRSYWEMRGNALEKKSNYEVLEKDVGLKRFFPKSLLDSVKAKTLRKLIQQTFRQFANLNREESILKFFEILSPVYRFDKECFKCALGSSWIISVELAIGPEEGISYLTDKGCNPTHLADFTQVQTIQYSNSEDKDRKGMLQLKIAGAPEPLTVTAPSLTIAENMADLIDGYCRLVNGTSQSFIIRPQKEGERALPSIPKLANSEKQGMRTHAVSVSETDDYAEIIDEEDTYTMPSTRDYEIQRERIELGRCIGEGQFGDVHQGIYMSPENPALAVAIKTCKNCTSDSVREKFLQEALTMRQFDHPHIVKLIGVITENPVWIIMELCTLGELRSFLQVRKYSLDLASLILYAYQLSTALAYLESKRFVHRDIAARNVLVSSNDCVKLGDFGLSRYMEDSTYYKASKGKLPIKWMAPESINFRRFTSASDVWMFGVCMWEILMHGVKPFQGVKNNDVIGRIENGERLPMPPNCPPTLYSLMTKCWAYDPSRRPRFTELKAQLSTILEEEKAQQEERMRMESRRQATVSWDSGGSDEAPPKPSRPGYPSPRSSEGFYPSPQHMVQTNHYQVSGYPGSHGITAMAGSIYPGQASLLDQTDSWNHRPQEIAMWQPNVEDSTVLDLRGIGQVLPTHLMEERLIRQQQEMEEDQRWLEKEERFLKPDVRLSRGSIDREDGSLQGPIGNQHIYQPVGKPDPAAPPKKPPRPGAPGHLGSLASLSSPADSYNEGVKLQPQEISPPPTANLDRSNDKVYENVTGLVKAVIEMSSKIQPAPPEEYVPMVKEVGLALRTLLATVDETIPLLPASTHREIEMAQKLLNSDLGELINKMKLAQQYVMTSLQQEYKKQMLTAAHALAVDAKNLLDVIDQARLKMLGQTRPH
Follistatin (Homo sapiens), sequence (P19883 whole entry, looked up): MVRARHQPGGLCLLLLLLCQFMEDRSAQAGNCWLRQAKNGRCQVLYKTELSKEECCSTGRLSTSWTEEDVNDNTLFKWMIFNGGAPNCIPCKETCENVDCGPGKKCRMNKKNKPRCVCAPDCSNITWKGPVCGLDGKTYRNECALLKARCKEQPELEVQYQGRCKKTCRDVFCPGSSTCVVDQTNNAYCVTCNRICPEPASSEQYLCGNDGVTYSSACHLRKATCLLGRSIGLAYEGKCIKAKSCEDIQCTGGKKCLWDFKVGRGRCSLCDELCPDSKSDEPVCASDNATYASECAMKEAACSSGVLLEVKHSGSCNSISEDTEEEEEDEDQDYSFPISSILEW

As to `C=CC[C@]12N=C(c3ccc(OCCCO)cc3)O[C@H]1c1ccccc1N(Cc1ccccc1)C2=O`, the composite z-score in [1] is 1.74; in [2], 0.998; in assay [3], 0.804; in [4], -0.0608; in assay [5] it was 1.29; in [6], 1.34. The composite z-score in [8] is -0.0331; in assay [9] it was 0.442; in assay [11] it was 0.373; in assay [16], -0.255; in [17], 0.153; in [18], 0.35. Also, the results for the composite z-score in assay [19] and in [20] were 1.04 and 0.351, respectively. Besides, the z-score in assay [7] is -1.21; in [10], -4.07 (inactive); in assay [12], -3.92 (inactive); in assay [13] it was 0.71 (inactive); in [14] it was -0.389 (inactive); in assay [15], -1.64 (inactive).

`COc1cc(CO)cc(I)c1O[C@H]1C=C(C(=O)NCCO)C[C@@H](N(CCN2CCOCC2)C(=O)C2CCOC2)[C@@H]1O` (stereo not given in full): the composite z-score in [1] is -0.504; in assay [2] it was -0.233; in assay [3] it was -0.508; in assay [4], 0.651; in [5] it was 0.581; in [6], 0.675. In addition, the composite z-score was 0.792 in assay [8]; -0.201 in assay [9]; -0.31 in [11]; -0.512 in [16]; -0.0195 in assay [17]; 0.055 in assay [18]. Besides, the composite z-score turned out to be 0.399 in assay [19] and 0.309 in assay [20]. Also, the z-score in assay [7] was 1.86; in [10], -1.13 (inactive); in assay [12] it was -0.846 (inactive); in assay [13], 0.367 (inactive); in assay [14] it was 0.495 (inactive); in assay [15] it was -1.45 (inactive).

As for `COCCOC(=O)N1C(=O)[C@@]2(c3cc(C#Cc4ccc(OC)cc4)ccc31)[C@H](c1ccc(O)cc1)N1[C@H](c3ccccc3)[C@H](c3ccccc3)OC(=O)[C@H]1[C@@H]2C(=O)NC[C@H](O)c1ccccc1`, the composite z-score is 0.522 in assay [1]; 1.22 in assay [2]; -0.0575 in [3]; 0.994 in [4]; 1.3 in assay [5]; 1.4 in assay [6]. Besides, the composite z-score in [8] is 1.33; in assay [9] it was 0.623; in [11] it was 0.763; in [16], 0.452; in assay [17] it was -0.0259; in [18] it was 0.105. The composite z-score in assay [19] came out at 1.07; in [20], 2.05. The z-score is -1.51 in [7]; 1.05 (inactive) in assay [10]; -3.94 (inactive) in assay [12]; -0.88 (inactive) in [13]; -1.15 (inactive) in assay [14]; 0.7 (inactive) in assay [15].

Regarding `CC(C)c1ccc(NN2C(C(O)c3cc(C(F)(F)F)cc(C(F)(F)F)c3)C=CC3C(=O)N(c4ccccc4)C(=O)C32)cc1` (stereo not given), the composite z-score in assay [1] is 0.444; in [2] it was 1.22; in [3], 0.579; in assay [4], 0.975; in assay [5], -0.105; in assay [6], -0.313. The composite z-score in assay [8] was -0.842; in assay [9] it was 1.13; in assay [11], -0.0702; in assay [16], 0.759; in [17], 0.0001; in assay [18] it was -0.283. In addition, the composite z-score in [19] was 0.843; in assay [20] it was -0.254. Moreover, the z-score was -0.731 in [7]; 0.0708 (inactive) in assay [10]; -2.86 (inactive) in assay [12]; -1.4 (inactive) in assay [13]; -0.322 (inactive) in assay [14]; 0.849 (inactive) in assay [15].

Regarding `O=C1O[C@@H](c2ccccc2)[C@@H](c2ccccc2)N2[C@@H](c3ccccc3OCCO)[C@]3(C(=O)Nc4ccc(C#CC5=CCCCC5)cc43)[C@@H](C(=O)Nc3nc4ccccc4s3)[C@H]12`, the composite z-score in assay [1] worked out at 0.353; in assay [2], 1.17; in assay [3] it was 0.0358; in assay [4], 0.843; in assay [5], 1.12; in [6] it was 0.885. Besides, the composite z-score is 0.781 in [8]; 0.622 in assay [9]; 0.799 in assay [11]; 1.1 in assay [16]; 0.0516 in [17]; -0.271 in [18]. For the same molecule, the composite z-score in assay [19] is 0.335; in assay [20] it was 0.988. Besides, the z-score is -2.22 in [7]; -0.959 (inactive) in assay [10]; -4.3 (inactive) in [12]; -1.15 (inactive) in assay [13]; -0.191 (inactive) in assay [14]; 0.447 (inactive) in assay [15].

Source of the values: PubChem BioAssay.
